PubChem BioAssay
Calls of active or inactive are those of the source.

How the values were obtained:
[1] = system: PRMT1 (protein arginine N-methyltransferase 1); experiment: small molecules binding arginine methyltransferase PRMT1 – biochemical, small-molecule microarray, 635 nm fluorescence, primary screen (AID 1088); conditions: higher = more signal;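 further: binding of Prmt1 protein to compounds spotted on small-molecule microarray slides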
[2] = growth effects on S. cerevisiae YJM789 – YJM789 clinical isolate, OD600, 24 h, basal, primary screen (AID 1089); conditions: higher = more signal, called active from +8 up or from −8 down;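 further: growth of clinical yeast isolate S. cerevisiae YJM 789 seeded 1000 cells per well; test concentration not given here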
[3] = S. pombe growth modifiers, basal conditions – strain 972, OD600, 24 h, no modulator, primary screen (AID 1090);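 further: basal condition with compound alone and no growth modifier present; test concentration not given here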; conditions: S. pombe 972 growth, higher = more signal, called active from +8 up or from −8 down
[4] = budding yeast growth modifiers under rapamycin – strain BY4716, OD600, 96 h, primary screen (AID 1091); further: test concentration not given here; conditions: S. cerevisiae BY4716 + rapamycin, higher = more signal, called active from +8 up or from −8 down
[5] = molecular target: Torsin-1A-interacting protein 2 (Homo sapiens) (UniProt Q8NFQ8); experiment: small molecules binding lysate-expressed LULL1 – cell lysate, human LULL1 lysate, 635/667 nm fluorescence, primary screen (AID 1092); conditions: small-molecule microarray, hLULL1 lysate binding, 635 nm fluorescence; higher = more signal;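 further: probe is lysate of COS7 cells overexpressing human LULL1; score merges per-feature 667 nm fluorescence with signal-to-noise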
[6] = optical density change of DRC41 E. coli – strain DRC41, OD650, 24 h, E. coli filamentation project, primary screen (AID 1093);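 further: MC1000 strain lacking acrAB efflux and sulA so SOS filamentation is blocked; test concentration not given here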; conditions: E. coli DRC41 growth, higher = more signal, called active from +8 up or from −8 down
[7] = probe aLefty2 binding to arrayed compounds – biochemical, biotinylated probe, 635/667 nm fluorescence, primary screen (AID 1094); conditions: small-molecule microarray, higher = more signal;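 further: score merges spot fluorescence near 667 nm with spot signal-to-noise ratio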
[8] = system: Noggin (protein binding on small-molecule microarray); experiment: small molecules binding Noggin protein – biochemical, 635/667 nm fluorescence, primary screen (AID 1095); conditions: 635 nm fluorescence, higher = more signal;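 further: score merges 667 nm feature fluorescence with signal to noise over triplicate slides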
[9] = molecular target: Neurogenic locus notch homolog protein 3 (Homo sapiens) (UniProt Q9UM47); experiment: small molecules binding NOTCH3 protein – biochemical, 635/667 nm fluorescence, primary screen (AID 1096); conditions: small-molecule microarray, 635 nm fluorescence, higher = more signal
[10] = probe aEGFR binding to arrayed compounds – biochemical, biotinylated probe, 635/667 nm fluorescence, primary screen (AID 1097); conditions: small-molecule microarray, higher = more signal;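 further: probe is a biotinylated anti-EGFR antibody binding compounds printed on slides; score combines fluorescence near 667 nm and signal to noise of each spot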
[11] = system: Plasmodium falciparum Sir2 (PF13_0152, Sir2A); experiment: Plasmodium falciparum Sir2A binding compounds – biochemical, small-molecule microarray, 635 nm fluorescence, primary screen (AID 1098); conditions: fluorescence 635 nm, higher = more signal;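 further: score merges spot fluorescence intensity with its signal-to-noise ratio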
[12] = probe aDKK1 binding to arrayed compounds – biochemical, biotinylated probe, 635/667 nm fluorescence, primary screen (AID 1099); conditions: small-molecule microarray, higher = more signal;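 further: score merges 667nm spot fluorescence with signal to noise across triplicate slides; reference of the scale not given here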
[13] = probe aCHRDL2 binding to arrayed compounds – biochemical, biotinylated probe, 635/667 nm fluorescence, primary screen (AID 1100); conditions: small-molecule microarray, higher = more signal
[14] = change in splice reporter luminescence, either direction, cell-based, HEK293, spliceosome inhibition project, primary screen (AID 1101); conditions: HEK293 splicing luciferase reporter, 24 h, higher = more signal, called active from +8 up or from −8 down;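 further: HEK293 cells carrying a splicing-competent luciferase reporter gene; test concentration not given here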
[15] = molecular target: Fibroblast growth factor 10 (Homo sapiens) (UniProt O15520); experiment: compounds binding fibroblast growth factor 10 – biochemical, small-molecule microarray, 635 nm fluorescence, primary screen (AID 1102); conditions: FGF10 binding, fluorescence 635 nm, higher = more signal
[16] = system: glycogen synthase kinase-3 (GSK3A per assay name; protocol says GSK3B); experiment: compounds binding glycogen synthase kinase-3 – biochemical, small-molecule microarray, 635 nm fluorescence, GSK3A, primary screen (AID 1103); conditions: fluorescence 635 nm, higher = more signal; further: the record names both GSK3A and GSK3B
[17] = molecular target: Epidermal growth factor receptor (Homo sapiens) (UniProt P00533); experiment: compounds binding epidermal growth factor receptor – biochemical, small-molecule microarray, 635 nm fluorescence, primary screen (AID 1104); conditions: EGFR binding, higher = more signal;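 further: score merges 667 nm emission intensity with spot signal to noise over triplicate slides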
[18] = molecular target: Follistatin-related protein 3 (Homo sapiens) (UniProt O95633); experiment: compounds binding follistatin-related protein 3 – biochemical, small-molecule microarray, 635 nm fluorescence, primary screen (AID 1105); conditions: FSTL3 binding, higher = more signal;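 further: score merges emission near 667 nm and signal to noise per printed spot across three slides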
[19] = molecular target: Dickkopf-related protein 1 (Homo sapiens) (UniProt O94907); experiment: small molecules binding DKK1 protein – biochemical, small-molecule microarray, 635 nm fluorescence scan, primary screen (AID 1106); conditions: higher = more signal;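 further: score merges emission near 667 nm with signal to noise over three replicate slides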
[20] = system: Inhibin beta A chain (activin A); experiment: small molecules binding activin A – biochemical, small-molecule microarray, 635 nm fluorescence scan, primary screen (AID 1107); conditions: INHBA, higher = more signal;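 further: mouse activin A protein probed at 4.33 µg/mL on printed slides; score merges bound-protein fluorescence near 667 nm with spot signal-to-noise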

Epidermal growth factor receptor (Homo sapiens), sequence (P00533 whole entry, looked up): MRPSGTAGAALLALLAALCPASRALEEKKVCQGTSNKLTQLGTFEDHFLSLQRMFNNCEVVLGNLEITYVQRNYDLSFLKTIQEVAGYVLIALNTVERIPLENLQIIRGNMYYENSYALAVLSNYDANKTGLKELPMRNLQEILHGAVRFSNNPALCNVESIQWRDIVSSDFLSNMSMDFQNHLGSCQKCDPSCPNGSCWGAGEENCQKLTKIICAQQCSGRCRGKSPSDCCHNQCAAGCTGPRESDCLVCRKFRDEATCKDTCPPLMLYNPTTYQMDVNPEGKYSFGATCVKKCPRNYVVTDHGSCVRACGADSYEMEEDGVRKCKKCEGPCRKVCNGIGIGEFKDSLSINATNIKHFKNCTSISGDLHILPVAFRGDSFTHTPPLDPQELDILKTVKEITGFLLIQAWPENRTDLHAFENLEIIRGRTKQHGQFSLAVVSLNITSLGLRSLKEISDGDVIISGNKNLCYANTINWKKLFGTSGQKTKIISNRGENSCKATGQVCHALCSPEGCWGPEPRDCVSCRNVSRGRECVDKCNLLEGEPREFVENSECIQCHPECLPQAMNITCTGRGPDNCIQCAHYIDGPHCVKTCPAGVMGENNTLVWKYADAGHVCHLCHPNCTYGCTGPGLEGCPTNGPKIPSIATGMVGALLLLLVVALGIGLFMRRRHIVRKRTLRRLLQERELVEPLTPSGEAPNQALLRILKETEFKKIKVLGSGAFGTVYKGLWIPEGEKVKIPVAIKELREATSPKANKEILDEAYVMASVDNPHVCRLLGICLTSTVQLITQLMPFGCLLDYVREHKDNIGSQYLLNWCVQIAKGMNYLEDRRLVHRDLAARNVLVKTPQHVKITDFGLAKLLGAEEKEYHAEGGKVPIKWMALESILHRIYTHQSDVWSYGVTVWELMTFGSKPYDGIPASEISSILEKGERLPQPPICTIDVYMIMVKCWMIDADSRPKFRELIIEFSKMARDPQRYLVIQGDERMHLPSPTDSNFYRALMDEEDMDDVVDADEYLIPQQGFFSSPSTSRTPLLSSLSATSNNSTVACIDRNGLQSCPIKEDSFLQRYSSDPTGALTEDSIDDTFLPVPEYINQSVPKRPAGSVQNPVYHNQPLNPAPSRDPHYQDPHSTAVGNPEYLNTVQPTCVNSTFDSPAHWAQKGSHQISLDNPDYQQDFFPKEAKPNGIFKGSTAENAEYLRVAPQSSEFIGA
Neurogenic locus notch homolog protein 3 (Homo sapiens), sequence (Q9UM47 whole entry, looked up): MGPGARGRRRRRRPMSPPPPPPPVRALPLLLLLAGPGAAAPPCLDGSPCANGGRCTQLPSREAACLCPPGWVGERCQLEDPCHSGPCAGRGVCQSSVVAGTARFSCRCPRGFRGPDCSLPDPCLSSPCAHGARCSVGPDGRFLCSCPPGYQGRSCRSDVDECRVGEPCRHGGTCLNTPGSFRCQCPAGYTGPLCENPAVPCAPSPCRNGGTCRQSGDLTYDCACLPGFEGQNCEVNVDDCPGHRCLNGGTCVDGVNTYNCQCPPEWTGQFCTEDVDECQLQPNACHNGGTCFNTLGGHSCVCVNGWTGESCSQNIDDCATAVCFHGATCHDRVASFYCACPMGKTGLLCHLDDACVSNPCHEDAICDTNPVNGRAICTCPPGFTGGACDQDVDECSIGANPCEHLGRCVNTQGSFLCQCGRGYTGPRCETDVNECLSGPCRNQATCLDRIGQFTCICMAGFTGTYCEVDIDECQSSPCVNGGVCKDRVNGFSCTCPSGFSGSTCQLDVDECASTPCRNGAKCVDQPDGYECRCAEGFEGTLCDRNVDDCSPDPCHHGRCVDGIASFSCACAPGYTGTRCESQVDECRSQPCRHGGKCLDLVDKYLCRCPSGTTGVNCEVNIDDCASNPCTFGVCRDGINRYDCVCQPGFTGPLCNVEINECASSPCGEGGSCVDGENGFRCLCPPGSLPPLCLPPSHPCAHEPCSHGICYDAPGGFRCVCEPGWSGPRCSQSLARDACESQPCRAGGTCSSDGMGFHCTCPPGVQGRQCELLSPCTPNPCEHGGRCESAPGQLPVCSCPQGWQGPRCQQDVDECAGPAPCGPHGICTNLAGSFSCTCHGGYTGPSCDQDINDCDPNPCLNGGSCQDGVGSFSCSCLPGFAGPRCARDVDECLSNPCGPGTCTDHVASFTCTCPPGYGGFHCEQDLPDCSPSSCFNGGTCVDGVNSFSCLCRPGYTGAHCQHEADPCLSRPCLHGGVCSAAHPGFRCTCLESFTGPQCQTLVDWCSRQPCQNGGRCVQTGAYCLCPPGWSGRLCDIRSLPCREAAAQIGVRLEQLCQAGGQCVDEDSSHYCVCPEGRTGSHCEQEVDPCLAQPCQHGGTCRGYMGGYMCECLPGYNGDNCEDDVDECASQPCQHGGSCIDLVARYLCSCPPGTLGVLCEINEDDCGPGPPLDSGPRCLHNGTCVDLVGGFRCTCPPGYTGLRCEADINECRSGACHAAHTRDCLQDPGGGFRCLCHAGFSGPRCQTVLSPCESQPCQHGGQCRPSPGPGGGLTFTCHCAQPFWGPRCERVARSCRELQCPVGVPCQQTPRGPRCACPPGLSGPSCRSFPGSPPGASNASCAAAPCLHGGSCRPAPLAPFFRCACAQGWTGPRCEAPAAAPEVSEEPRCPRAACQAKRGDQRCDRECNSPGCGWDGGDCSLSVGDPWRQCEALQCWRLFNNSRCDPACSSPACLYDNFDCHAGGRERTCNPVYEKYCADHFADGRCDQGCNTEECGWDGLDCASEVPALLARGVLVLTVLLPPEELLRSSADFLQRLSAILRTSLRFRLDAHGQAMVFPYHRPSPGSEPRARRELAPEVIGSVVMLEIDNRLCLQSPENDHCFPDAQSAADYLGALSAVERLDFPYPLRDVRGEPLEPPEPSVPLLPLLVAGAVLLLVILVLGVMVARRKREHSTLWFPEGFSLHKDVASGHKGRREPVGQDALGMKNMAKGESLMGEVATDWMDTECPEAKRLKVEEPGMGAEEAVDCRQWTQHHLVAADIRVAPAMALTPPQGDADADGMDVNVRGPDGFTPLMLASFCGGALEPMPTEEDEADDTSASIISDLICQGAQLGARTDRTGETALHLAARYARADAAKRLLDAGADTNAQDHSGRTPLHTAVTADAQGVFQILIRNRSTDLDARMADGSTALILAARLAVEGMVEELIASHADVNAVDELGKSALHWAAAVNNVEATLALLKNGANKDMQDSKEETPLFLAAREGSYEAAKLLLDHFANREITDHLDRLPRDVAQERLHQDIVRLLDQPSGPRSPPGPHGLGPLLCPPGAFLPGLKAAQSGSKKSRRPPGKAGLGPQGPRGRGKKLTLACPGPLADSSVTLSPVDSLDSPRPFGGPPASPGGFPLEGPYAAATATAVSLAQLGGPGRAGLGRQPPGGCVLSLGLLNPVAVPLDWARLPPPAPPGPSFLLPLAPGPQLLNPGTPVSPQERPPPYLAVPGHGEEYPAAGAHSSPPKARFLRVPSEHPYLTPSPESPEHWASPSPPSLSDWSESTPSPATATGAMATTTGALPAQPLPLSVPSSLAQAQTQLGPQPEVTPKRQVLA
Follistatin-related protein 3 (Homo sapiens), sequence (O95633 whole entry, looked up): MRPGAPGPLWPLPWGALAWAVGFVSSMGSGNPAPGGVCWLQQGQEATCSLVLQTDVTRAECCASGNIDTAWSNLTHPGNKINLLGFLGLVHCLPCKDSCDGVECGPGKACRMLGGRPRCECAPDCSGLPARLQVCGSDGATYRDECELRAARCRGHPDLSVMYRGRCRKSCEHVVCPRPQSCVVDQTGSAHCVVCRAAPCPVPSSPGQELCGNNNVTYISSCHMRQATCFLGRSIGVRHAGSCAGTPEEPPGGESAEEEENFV
Fibroblast growth factor 10 (Homo sapiens), sequence (O15520 whole entry, looked up): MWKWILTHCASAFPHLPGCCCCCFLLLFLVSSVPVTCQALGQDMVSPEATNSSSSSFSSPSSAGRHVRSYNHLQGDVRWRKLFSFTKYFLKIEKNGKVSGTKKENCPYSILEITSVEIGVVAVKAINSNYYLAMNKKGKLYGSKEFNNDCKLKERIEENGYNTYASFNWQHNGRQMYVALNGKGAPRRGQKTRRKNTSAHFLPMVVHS
Torsin-1A-interacting protein 2 (Homo sapiens), sequence (Q8NFQ8 whole entry, looked up): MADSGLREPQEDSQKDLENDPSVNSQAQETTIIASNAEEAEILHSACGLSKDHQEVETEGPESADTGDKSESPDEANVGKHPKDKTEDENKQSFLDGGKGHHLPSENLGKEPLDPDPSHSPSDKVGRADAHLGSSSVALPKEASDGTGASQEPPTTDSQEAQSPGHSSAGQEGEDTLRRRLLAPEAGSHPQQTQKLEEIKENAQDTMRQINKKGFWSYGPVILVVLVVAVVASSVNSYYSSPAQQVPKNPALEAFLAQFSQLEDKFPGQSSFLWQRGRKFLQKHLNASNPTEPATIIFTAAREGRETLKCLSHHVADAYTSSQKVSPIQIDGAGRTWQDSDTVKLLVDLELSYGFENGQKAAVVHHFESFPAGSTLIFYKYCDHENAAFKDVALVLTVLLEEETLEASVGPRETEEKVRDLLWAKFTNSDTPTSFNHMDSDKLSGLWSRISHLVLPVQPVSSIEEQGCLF
Dickkopf-related protein 1 (Homo sapiens), sequence (O94907 whole entry, looked up): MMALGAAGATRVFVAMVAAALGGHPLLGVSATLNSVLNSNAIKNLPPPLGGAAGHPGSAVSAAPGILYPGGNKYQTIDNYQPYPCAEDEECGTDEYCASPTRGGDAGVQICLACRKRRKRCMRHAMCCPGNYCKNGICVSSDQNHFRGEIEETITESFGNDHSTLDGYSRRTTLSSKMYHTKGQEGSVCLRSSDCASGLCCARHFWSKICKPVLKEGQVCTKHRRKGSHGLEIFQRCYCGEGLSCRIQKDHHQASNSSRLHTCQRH

Row | Structure (SMILES) | composite z-score [1] | z-score [2] | z-score [3] | z-score [4] | composite z-score [5] | z-score [6] | composite z-score [7] | composite z-score [8] | composite z-score [9] | composite z-score [10] | composite z-score [11] | composite z-score [12] | composite z-score [13] | z-score [14] | composite z-score [15] | composite z-score [16] | composite z-score [17] | composite z-score [18] | composite z-score [19] | composite z-score [20]
1 | Cc1cc(C)c(-c2cc([C@H](C)ON=C[C@@H](C)[C@H](OCc3ccccc3)C(C)C)on2)c(C)c1 | -0.903 | 0.0494 (inactive) | 0.217 (inactive) | 0.817 (inactive) | -0.91 | -0.461 (inactive) | 0.0469 | 0.481 | 0.0065 | -0.067 | -0.761 | -0.143 | -0.0987 | -0.34 (inactive) | 0.149 | -1.17 | -0.101 | -0.0283 | -0.034 | 0.874
2 | CC(C)CON=C1C[C@@H](O)[C@@H](O)[C@@H]2[C@@H]3C(=O)N(c4ccc(F)cc4F)C(=O)[C@@H]3CC[C@@H]12 | 0.601 | 0.0347 (inactive) | -0.786 (inactive) | -0.733 (inactive) | 0.956 | 1.24 (inactive) | -0.212 | 0.344 | 0.898 | -0.026 | 0.622 | -0.153 | -0.462 | -0.817 (inactive) | 0.585 | 0.598 | 0.321 | 0.598 | 0.289 | -0.287
3 | CC(C)(C)N1C(=O)[C@H]2[C@H]3[C@H](O)[C@H](O)CC(=NNC(=O)OCc4ccccc4)[C@@H]3CC[C@H]2C1=O | 0.561 | -0.668 (inactive) | 0.588 (inactive) | 9.42 (active) | 0.883 | 0.45 (inactive) | -0.0824 | 0.457 | 0.586 | 0.172 | -0.106 | -0.348 | -0.518 | 0.305 (inactive) | 0.487 | 0.554 | 0.251 | 0.376 | 0.455 | -0.337
4 | C=CC[C@@H]1C=C[C@H](ON=C[C@@H](NS(=O)(=O)c2ccc(C)cc2)[C@H](C)C=CCC(=O)OC)[C@@H](CO)O1 | -0.248 | -0.605 (inactive) | 0.757 (inactive) | -0.0333 (inactive) | 0.324 | 0.354 (inactive) | -0.11 | 0.659 | -0.531 | -0.0715 | 0.296 | -0.353 | -0.642 | 0.463 (inactive) | 0.0083 | -0.0166 | 0.516 | 0.566 | 0.619 | 1.15
5 | CC(C)(C)N1C(=O)[C@H]2[C@@H]3C(=CC[C@H]2C1=O)C(=O)[C@H]1O[C@H]1[C@H]3O | 0.34 | -2.18 (inactive) | -4.57 (inactive) | -1.63 (inactive) | -0.758 | -2 (inactive) | -0.338 | -0.0454 | -0.615 | -0.152 | 1.09 | -0.366 | -0.779 | 3.47 (inactive) | 0.0491 | 0.138 | 0.144 | -0.162 | 0.512 | 0.555
6 | CO[C@@H](C(C)C)[C@@H](C)C1OC(=O)CC1O (stereo not given in full) | -0.255 | 0.0031 (inactive) | 0.0183 (inactive) | -0.582 (inactive) | 0.338 | 0.457 (inactive) | -0.161 | -0.614 | -0.716 | -0.195 | -0.595 | -0.148 | -0.0917 | 0.94 (inactive) | -0.114 | -0.051 | -0.57 | -0.552 | -0.166 | 0.253
7 | CCCNC(=O)OC[C@H]1O[C@H](CCON=C[C@@H](C)[C@H](OCc2ccccc2)C(C)C)C=C[C@@H]1Oc1ccc(OC)cc1 | -0.295 | -2.24 (inactive) | -1.52 (inactive) | -0.25 (inactive) | -0.605 | -1.13 (inactive) | -0.0753 | -0.0593 | -0.942 | -0.141 | -0.369 | -0.275 | -0.228 | -1.54 (inactive) | -0.302 | -1.32 | 0.332 | -0.245 | 0.159 | 0.33
8 | O=C1[C@H]2[C@H]3[C@H](O)[C@H](O)CC(=NO[C@@H]4O[C@H](CO)[C@@H](O)[C@H](O)[C@H]4O)[C@@H]3CC[C@H]2C(=O)N1c1cccc(Oc2ccccc2)c1 | -0.175 | -0.603 (inactive) | 0.275 (inactive) | 0.0506 (inactive) | 0.879 | 0.364 (inactive) | -0.028 | 0.672 | 0.449 | 0.0102 | 0.405 | -0.327 | -0.595 | 0.302 (inactive) | 0.659 | 0.736 | 0.778 | 0.711 | 0.701 | 0.374
9 | COC(=O)[C@H](Cc1ccccc1)NC(=O)[C@@H](C)CO | 1.41 | -0.152 (inactive) | -0.187 (inactive) | 0.22 (inactive) | 0.738 | -0.503 (inactive) | 0.0498 | 0.441 | 0.588 | 0.169 | -0.535 | 0.629 | 0.389 | -1.36 (inactive) | 0.477 | 0.0595 | 0.651 | 1.03 | 0.671 | 1.1
10 | C=CC[C@@H]1C=CC(ON=C(C)C)[C@@H](CO)O1 (stereo not given in full) | -0.316 | 1.03 (inactive) | 0.446 (inactive) | 1.16 (inactive) | -0.632 | 0.452 (inactive) | -0.103 | -0.117 | -1.08 | -0.215 | 0.24 | -0.011 | -0.127 | 0.304 (inactive) | -0.766 | -0.689 | 0.0691 | -0.899 | -0.307 | 1.14
